Tau FP inhib: tau fibrillization inhibition (FP); P10636; K18 P301L tau heparin fibrillization, Alexa594 FP, 6 h; Potency, µM (series often up to 57.7 µM), inactives show at the highest dose activity, negative = inhibition, hits mostly inhibitors; 280,000 compounds, 0.39% hits; AID 1468; also: potency is read from the fitted curve at half-maximal effect; nearly all actives have a fitted effect of over 55% in size
Target sequence (P10636 561-689 P618L limits assumed): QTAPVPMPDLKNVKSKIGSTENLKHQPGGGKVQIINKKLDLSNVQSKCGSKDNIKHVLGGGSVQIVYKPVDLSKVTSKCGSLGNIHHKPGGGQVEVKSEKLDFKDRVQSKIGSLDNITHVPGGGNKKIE
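Human tau K18 […] P301L fragment, 15 uM unlabeled plus 0.24 uM Alexa 594-labeled tau (final), with compound and 20 uM heparin in 100 mM sodium acetate pH 7; 6 hr at 37 C, then Alexa 594 FP read.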
FBPA coupling cs: coupling enzyme interference in Giardia aldolase counter-screen; AID 2472; 290,000 compounds, 0.67% hits; activity change, negative = inhibition, % at 58.2 µM, hits read low; coupling enzyme system counterscreen, AmpLite Red fluorescence; in the data active = activity change below about -30%
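First, compound is pin-transferred into glyceraldehyde-3-phosphate coupling-enzyme reagent at 57.5 uM final and held 10 min at RT. Next, substrate, coupling system and AmpLite Red are added. After 20 min RT, fluorescence (525/598 nm) is read.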
Sfp PPTase inh: Sfp phosphopantetheinyl transferase inhibition. 310,000 compounds, 3.5% hits. Potency, µM, without a hit: largest response in the series, negative = inhibition, hits mostly inhibitors. Q9F4F7. Biochemical Sfp PPTase activity, qHTS. AID 1490;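 also: the enzyme is Sfp with the accession as filed and its product quenches rhodamine fluorescence; potency is read from the fitted curve at half-maximal effect; 0% = enzyme reaction without inhibitor and -100% = no enzyme wells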
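With Hepes-Na pH 7.6 buffer containing 10 mM MgCl2, Sfp (15 nM) modified BHQ-2-YbbR (12.5 uM) using rhodamine-CoA (5 uM). Two reads 30 minutes apart at 525/598 nm yielded each well's rate.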
Tau ThT inhib: inhibitors of human tau fibril formation, thioflavin T binding; P10636; recombinant tau K18 P301L, heparin-induced fibrillization, ThT fluorescence; Potency, µM (doses to about 57.4 µM), for inactives: at the highest dose activity, negative = inhibition, hits mostly inhibitors; 270,000 compounds, 2.1% hits; AID 1460; also: potency is read from the fitted curve at half-maximal effect; nearly all actives have a fitted effect of over 55% in size
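Aggregation was driven by heparin (20 uM final) acting on recombinant tau […] bearing P301L in 100 mM sodium acetate pH 7; fibrils were detected with Thioflavin T.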
JMJD2E inh: blocks human JMJD2E demethylase activity; B2RXH2; JMJD2E catalytic domain, FDH-coupled NADH fluorescence (FDH is formaldehyde dehydrogenase); Potency, µM (highest dose often 57.1 µM), for inactives: top-dose activity change, negative = inhibition, actives largely listed as inhibitors; 230,000 compounds, 1.6% hits; AID 2147; active = well fitted inhibition curve with a large enough effect, not every such curve was filed as active; inconclusive = small, poorly fitted or top-dose-only effect, or another doubt; inactive = no such curve, though single readings can be large or run the other way;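 also: potency is read from the fitted curve at half-maximal effect; 0% = wells with enzyme and -100% = buffer wells without enzyme; nearly all actives have a fitted effect of over 50% in size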
Target sequence (B2RXH2 1-337 limits assumed): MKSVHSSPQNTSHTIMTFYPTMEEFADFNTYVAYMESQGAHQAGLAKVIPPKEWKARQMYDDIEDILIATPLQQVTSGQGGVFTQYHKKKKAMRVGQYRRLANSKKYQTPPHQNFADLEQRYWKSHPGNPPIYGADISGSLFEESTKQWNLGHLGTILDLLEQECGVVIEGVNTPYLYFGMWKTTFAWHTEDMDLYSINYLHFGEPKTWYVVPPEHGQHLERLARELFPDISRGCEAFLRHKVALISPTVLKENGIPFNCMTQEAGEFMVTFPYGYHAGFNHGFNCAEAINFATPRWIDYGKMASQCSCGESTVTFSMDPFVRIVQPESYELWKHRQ
Tau fluor cs: counter-screen for tau fibril formation inhibitors | Potency, µM (doses to about 57.7 µM), for inactives: top-dose activity change, negative = decrease | tau K18 P301L (four-repeat tau fragment) Alexa594 fluorescence, heparin fibrillization | 280,000 compounds, 0.93% hits; also: potency is read from the fitted curve at half-maximal effect; nearly all actives have a fitted effect of over 55% in size
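Human K18 P301L tau (15 uM unlabeled plus 0.24 uM Alexa 594-labeled, final) in 100 mM sodium acetate pH 7 was mixed with compound and 20 uM heparin and incubated 6 hr at 37 C.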
Starred values were filed as active, the others as inactive; ? = inconclusive; / = no result shown; ! = a repeat was not active; [ ] = another dose, or the depositor's remark. Compounds with a hit are over-represented: about 5.3% of the library has one in this group of screens. Unless noted, calls follow the shape of the dose curve; as a rule, active = well fitted curve in the direction sought with a large enough effect; inconclusive = small, poorly fitted or top-dose-only effect, or another doubt; inactive = no such curve, though single readings can be large; an effect the other way counts as inactive or inconclusive. Unless noted, % is scaled to controls: 0 for no effect and ±100 for the full control effect.

SMILES | Tau FP inhib | FBPA coupling cs | Sfp PPTase inh | Tau ThT inhib | JMJD2E inh | Tau fluor cs
COC(=O)c1cccc(NC(=S)Nc2cc(Cl)ccc2OC)c1 | ? | 0 | 20µM* | -13% | -1% | ?
Cc1ccc(NC(=O)c2ccc(NCCCN3CCOCC3)c([N+](=O)[O-])c2)cc1Cl | -1% | 3 | -27% | 13µM* | 4% | ?
COc1cccc(CN2C(=O)N(c3ccc(C)cc3)C(=O)C2CC(=O)Nc2cc(OC)cc(OC)c2)c1 (stereo unspecified) | 3% | / | / | 5% | / | -29%
COc1ccc(/C=C\c2onc(C)c2S(=O)(=O)N2CCC(C(=O)Nc3cccc(Cl)c3)CC2)cc1 | 14µM* | / | / | 14% | / | -20%
Cc1ccccc1OCc1nc2c3cnn(-c4cccc(F)c4)c3ncn2n1 | -11% | / | / | ? | / | -2%
O=C(Nc1cc2c(cc1C(=O)c1cccc(Br)c1)OCCO2)c1ccccc1F | ? | / | / | -11% | / | ?
COc1ccc(OC)c(NC(=O)c2c(NCc3ccc(C)o3)sc3c2CCCCC3)c1 | ? | / | / | 25µM* | / | ?
CC(/C=N/NC(=S)Nc1cccc(S(=O)(=O)N(C)C)c1)c1ccccc1 (stereo unspecified) | -2% | 1 | 89µM* | -12% | -4% | -12%
COc1ccccc1C(=O)COC(=O)c1cccc(S(=O)(=O)N2CCCC2)c1 | / | / | 2% | / | / | /
COC(=O)c1cnc(N2CCN(c3ccc(OC)cc3)CC2)c2ccccc12 | -5% | / | / | 11µM* | / | ?
CCCn1c(/C=C/c2ccccc2)nc2ccccc21 | -2% | -16 | ? | -8% | ? | -5%
CN(C)c1ncnc2ccc(-c3ccc4c(c3)OCO4)cc12 | / | -7 | 11% | / | / | /
COc1ccc(C2CC(=O)Oc3c(C(CCN4CCCC(C)C4)c4cc(OC)c(OC)c(OC)c4)c(OC)cc(OC)c32)cc1 (stereo unspecified) | / | 1 | -8% | / | / | /
Cn1cnnc1SCc1ccc(-c2ccc(Br)cc2)o1 | 0% | 2 | 45µM* | ? | -22% | -5%
COc1ccc(C(=S)N2CCN(C)CC2)cc1 | -6% | 4 | 25µM* | -6% | 0% | -10%
CN(CC(=O)NCc1ccc(Cl)cc1)S(=O)(=O)c1ccc2c(c1)c(=O)n(C)c(=O)n2C | -4% | / | / | 8% | / | -2%
CCc1ccc(NCc2cc3ccc(OC)cc3n(CC(=O)Nc3cccc(Cl)c3C)c2=O)cc1 | 12% | / | / | 11% | / | -23%
Cc1ccccc1CS(=O)(=O)c1nnc([C@H](Cc2ccccc2)NC(=O)OC(C)(C)C)o1 | -2% | -12 | 7.9µM* | 15% | 8% | -4%
Cc1ccc(CCNS(=O)(=O)c2ccc3c(c2)CCN3C(=O)CCC(=O)O)cc1 | 1% | / | / | -2% | / | -6%
CC1(C)CC(=O)C2=C(C1)NC1=C(C(=O)c3ccccc31)C2c1ccc(O)cc1 (stereo unspecified) | 14% | 1 | -18% | 18µM* | 0% | ?
COc1ccc(C2C(=O)N(C3CCCCC3)CC(=O)N2Cc2ccco2)cc1 (stereo unspecified) | -12% | -1 | 22µM* | -14% | -1% | -7%
Cc1ccc(C(=O)Nc2ccc3c(c2)OCCO3)c(C)c1 | / | -5 | 12% | / | / | /
Cc1cc2c(NC(=O)Nc3ccc(C(C)(C)C)cc3)cccc2nn1 | 35µM* | -25 | ? | -15% | ? | 16µM*[quencher]
OC(CNCCC1C=Nc2ccccc21)Cn1c2ccc(Cl)cc2c2cc(Cl)ccc21 (stereo unspecified) | ? | -4 | 11µM* | ? | -9% | 3.2µM*[quencher]
CCNC(=S)NNC(=O)c1nn(C)c(C)c1Cl | -3% | -1 | -6% | -2% | -26% | 2%
SMILES | Tau FP inhib | FBPA coupling cs | Sfp PPTase inh | Tau ThT inhib | JMJD2E inh | Tau fluor cs
CCOC(=O)c1cccc(NC(=O)N2CC=C(c3c[nH]c4ccccc34)CC2)c1 | -6% | / | / | ? | / | 13µM*[quencher]
COc1ccc(C(=O)CC2SC(N)=NC2=O)cc1 (stereo unspecified) | -10% | 1 | -12% | -2% | -2% | 2%
CCCCNc1cc(C)nc(NCc2ccccc2)n1 | -3% | 0 | -15% | -11% | 3% | -21%
CCOc1ccc(NS(=O)(=O)c2ccc3[nH]cc(C(=O)NCc4ccccc4)c(=O)c3c2)cc1 | 3.5µM* | / | / | -3% | / | ?
COCCN1C(=O)/C(=C/c2ccc(N3CCCC3)cc2C)SC1=S | ? | -2 | 9% | 7.1µM* | -30% | -13%
CC1=CC(=O)C=C(C)C1=NOC(=O)/C=C\c1ccccc1 | ? | -16 | -9% | 16µM* | -13% | -17%
Cc1cccc(NC(=O)CSc2nnc(-c3ccco3)c(-c3ccco3)n2)c1C | 13µM* | -15 | 32µM* | 7.9µM* | ? | ?
O=Nc1c(-c2c(O)[nH]c3cc(Br)ccc23)[nH]c2ccccc12 | ? | -11 | -18% | 2.2µM* | 0% | 8.9µM*[quencher]
Cc1ccc2nc(N(CCCN(C)C)C(=O)c3ccc4c(c3)CCCC4)sc2c1 | 6% | -1 | ? | ? | -6% | -15%
CCn1c(SCC(=O)NCCOC)nc2sc(C)c(C)c2c1=O | -6% | 3 | 45µM* | -2% | -2% | -3%
CSc1nnc(N2C(=O)C(O)=C(C(=O)c3ccco3)C2c2ccc(F)cc2)s1 (stereo unspecified) | / | / | 35µM* | / | / | /
CC(/C=C1\SC(=S)N(CCC(=O)Nc2cccc(C(=O)O)c2)C1=O)=C\c1ccccc1 | / | 1 | -10% | / | / | /
CC(=O)Nc1ccc(S(=O)(=O)NNC(=O)COc2cccc(C)c2)cc1 | 1% | 3 | 79µM* | -2% | ? | 0%
O=C1/C(=C/c2ccc(O)c(O)c2)SC(=S)N1Nc1ccccc1 | -5% | -4 | -8% | 5µM* | ? | 11µM*[quencher]
CS(=O)(=O)Nc1cccc(-c2cncnc2Nc2ccc(F)cc2)c1 | / | -1 | -29% | / | / | /
CN1CCN(C(=S)NC(=O)c2ccc(Cl)cc2)CC1 | 0% | 0 | 35µM* | ? | 10% | -14%
CCCCc1ccc(/C=C(\C#N)C(N)=S)s1 | 0% | -1 | 40µM* | ? | -17% | ?
c1cc2c(cc1Nc1nc(-c3ccc4c(c3)OCO4)cs1)OCCO2 | 7% | -8 | -83% | 3.2µM* | -9% | 8.9µM*[quencher]
Fc1ccccc1-n1ncc2c1ncn1nc(COc3ccc(Cl)cc3)nc21 | ? | / | / | ? | / | 2%
O=C1NN(c2ccccc2)C(=O)/C1=C\c1cccc(OC(=O)c2cccs2)c1 | ? | 5 | 50µM* | 16µM* | -5% | -25%
O=C(Nc1cccc(C(F)(F)F)c1)c1cc(CN2CCOCC2)on1 | 4% | / | / | -1% | / | 4%
CCN(CC)S(=O)(=O)c1ccc(C(=O)Nc2ccc(Cc3ccncc3)cc2)cc1 | -14% | 0 | 25% | -3% | -2% | -23%

Assay outcomes: PubChem, National Center for Advancing Translational Sciences (NCATS)
